SNCA expr inh: inhibitors of alpha-synuclein (SNCA) gene expression. Potency, µM (series often up to 57.2 µM), most hits filed as inhibitors. AID 1671194. 0.17% of 140,000 active. HEK-293 SNCA-luciferase knock-in, luminescence, 24 h; note: nearly all actives have a fitted effect of over 45% in size
IP6K1 inh: IP6K1 kinase inhibition; activity change, % (series mostly up to about 58 µM); IP6K1 kinase, ADP-Glo luminescence, 2 h; hits give low values; 0.81% of 140,000 active; Q92551; in the data active = activity change below about -25%
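ADP-Glo luminescence measures ADP made by human IP6K1 during a 2 h RT reaction with ATP/IP6 (mix at 1.3 mM/130 uM); top library doses 57.5 and 19.1 uM final.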
HEK293 tox: cytotoxic compounds in HEK 293 cells; HEK 293 viability, ATP luminescence (CellTiter-Glo), 48-72 h; Potency, µM (top dose mostly 115 µM), most hits filed as inhibitors; 6.6% of 94,000 active; AID 1345083; note: nearly all actives have a fitted effect of over 60% in size
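ATP-coupled CellTiter-Glo luminescence served as viability read-out, recorded 10 min after reagent addition at room temperature. HEK 293 cells, 250 cells/well, had been incubated with pintool-transferred compound for 48 or 72 hr at 37 degree Celsius.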
HEK293 viab: reduces viability of HEK-293 SNCA reporter cells; 0.12% of 150,000 active; HEK-293-SNCA-luc viability, GF-AFC fluorescence, 24 h; Potency, µM (doses to about 57.1 µM), hits mostly cytotoxic; note: nearly all actives have a fitted effect of over 30% in size
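Cytotoxicity counterscreen: after 24 h compound treatment of genome-edited SNCA-luciferase HEK-293 cells, live-cell protease substrate GF-AFC read by fluorescence after 30 min; activity scaled between DMSO (0%) and medium-only (-100%), curves Hill-fitted.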
NIH3T3 tox: NIH 3T3 cell cytotoxicity. NIH 3T3 viability, CellTiter-Glo ATP luminescence, 48-72 h. 4.3% of 94,000 active. Potency, µM (titrated, usually from 96.7 µM), actives largely listed as inhibitors; note: nearly all actives have a fitted effect of over 55% in size
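Cytotoxicity is measured as loss of cellular ATP: NIH 3T3 cells (400/well) are exposed to compound for 48 or 72 hr at 37 °C, then CellTiter-Glo luminescence is imaged after 10 min at room temperature.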
FLuc inh: blocks purified firefly luciferase enzyme activity; AID 1347043; purified P. pyralis luciferase, luminescence, biochemical; P08659; 2.5% of 76,000 active; Potency, µM (highest dose often 115 µM), actives largely listed as inhibitors; note: nearly all actives have a fitted effect of over 65% in size
Target sequence (P08659 whole entry, looked up): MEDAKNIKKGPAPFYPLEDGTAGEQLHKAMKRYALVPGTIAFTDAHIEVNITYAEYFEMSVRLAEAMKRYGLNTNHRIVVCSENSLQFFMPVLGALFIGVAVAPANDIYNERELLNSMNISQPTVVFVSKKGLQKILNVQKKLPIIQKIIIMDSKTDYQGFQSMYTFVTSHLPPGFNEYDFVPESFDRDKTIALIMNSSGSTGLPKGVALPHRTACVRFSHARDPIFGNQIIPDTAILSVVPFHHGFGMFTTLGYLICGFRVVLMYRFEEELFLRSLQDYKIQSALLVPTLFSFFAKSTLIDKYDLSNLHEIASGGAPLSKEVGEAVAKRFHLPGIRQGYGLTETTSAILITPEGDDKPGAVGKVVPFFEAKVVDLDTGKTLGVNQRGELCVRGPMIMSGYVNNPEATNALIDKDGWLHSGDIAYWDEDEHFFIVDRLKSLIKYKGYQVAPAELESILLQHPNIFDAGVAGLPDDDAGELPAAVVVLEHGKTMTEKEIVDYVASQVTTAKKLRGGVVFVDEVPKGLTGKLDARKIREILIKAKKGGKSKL
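Inhibitors were tested against purified firefly luciferase in a biochemical, low-substrate format (both substrates at 10uM) and luminescence measured with a CCD imager.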
Large screens that a line does not name were inactive; ! = a repeat was not active. A selection: hits, their analogues and other compounds. The true share with any hit is near 7.3%. Unless noted, calls come from the whole dose curve; as a rule, active = well fitted curve in the direction sought with a large enough effect; inconclusive = small, poorly fitted or top-dose-only effect, or another doubt; inactive = no such curve, though single readings can be large; an effect the other way counts as inactive or inconclusive.

CCOc1ccccc1CN1C[C@@H](NC(=O)COC)C[C@H]1CO	none
O=C(CCc1ccccc1)N1C[C@@H](CO)[C@@H]2Oc3ccc(Cl)cc3[C@@H]21	HEK293 tox 79µM, NIH3T3 tox inconclusive (no result: SNCA expr inh, HEK293 viab, FLuc inh)
COc1cccc(N2C(=O)NC(=NC3CCCC3)C23CCN(Cc2ccccc2)C3)c1 (configuration not stated)	HEK293 tox 89µM, HEK293 viab inconclusive, NIH3T3 tox inconclusive (no result: FLuc inh)
Cn1ncc(N2CCOC(CCNC3CCC4(CCNCC4)CC3)C2)cc1=O (configuration not stated)	none
O=C(COc1ccccc1)N1CCC(Cc2nc(-c3ccncc3)n[nH]2)CC1	none
COc1ccnc(-c2nnc3ccc(N4CCc5ccccc5CC4)nn23)c1	HEK293 tox 56µM, NIH3T3 tox 50µM
COc1ccc(NC(=O)c2cc(C3CC3)nc3c2c(C)nn3-c2ccccc2)cc1	none (no result: HEK293 tox, NIH3T3 tox, FLuc inh)
CCOC(=O)C1(Cc2ccc(F)cc2F)CCCN(S(=O)(=O)c2c(C)noc2C)C1 (configuration not stated)	HEK293 tox 40µM, NIH3T3 tox inconclusive
COc1ccc(Nc2cc3c(cn2)NCCN(Cc2ccccc2)C3)cc1	SNCA expr inh inconclusive, HEK293 tox 79µM, HEK293 viab inconclusive, NIH3T3 tox inconclusive
Cc1ccc(C(=O)N[C@@H]2CN(Cc3ccncc3)C[C@H]2CN(C)C)c(C)c1	SNCA expr inh inconclusive, HEK293 tox inconclusive, HEK293 viab inconclusive, NIH3T3 tox inconclusive
COc1ccc(NC(=O)[C@@H]2C[C@H](c3ccc(F)cc3)N(Cc3csc(C)n3)C2)c(C)c1	SNCA expr inh inconclusive, HEK293 tox 89µM, NIH3T3 tox 71µM
O=C(c1ccccc1)N1CCC2(C1)C(=O)N(Cc1ccccc1)c1ccccc12 (configuration not stated)	SNCA expr inh inconclusive, HEK293 tox inconclusive, NIH3T3 tox inconclusive
CC(=O)N1CCC(N2C[C@H](O)C[C@H]2c2nc(-c3ccc(C(F)(F)F)cc3)no2)CC1	HEK293 tox 71µM, NIH3T3 tox inconclusive, FLuc inh inconclusive
COCCCn1c(=O)c(C(=O)NC(C)C)nc2cccnc21	none (no result: FLuc inh)
CCc1noc(-c2cccn3c(CNC(=O)c4ccc5ccccc5n4)nnc23)n1	SNCA expr inh inconclusive, HEK293 tox 35µM, NIH3T3 tox inconclusive
COCC(=O)N1CCC2(C1)C(=O)N(CCc1ccccc1)c1ccccc12 (configuration not stated)	none
O=C(NCCc1ccc(Cl)cc1)C1CN(c2cccc(Cl)c2)C(=O)N1 (configuration not stated)	HEK293 tox inconclusive, HEK293 viab inconclusive, NIH3T3 tox 35.5µM!
Cc1ccc(-c2nnc(C3CN(C(=O)Cc4cccc(C)c4)CC34CCOCC4)o2)cc1 (configuration not stated)	HEK293 tox inconclusive
COc1ccccc1-c1cccc(CN2CCCC(C(=O)NCc3cccc(Cl)c3)C2)c1 (configuration not stated)	HEK293 tox 14.1µM, HEK293 viab inconclusive, NIH3T3 tox 31.6µM (no result: FLuc inh)
CC1=C[C@@H](CNCc2ccc(Cl)cc2)[C@H](C(C)C)C[C@H]1Cc1nnc(-c2cncn2C)o1	HEK293 tox 79µM, NIH3T3 tox 40µM
OCc1ccc(CN2Cc3[nH]cnc3C[C@H]2c2nc(-c3ccc4ccccc4c3)no2)o1	HEK293 tox 79µM, NIH3T3 tox 79µM, FLuc inh inconclusive
CC(C)CNc1ccc2c(n1)C(C)(C(=O)NC1CCC(O)CC1)CN(Cc1ccccc1)C2 (configuration not stated)	SNCA expr inh inconclusive, HEK293 tox inconclusive, NIH3T3 tox 45µM
CCOc1ccccc1CN1CCC2(CCN(C(=O)Cc3cccc(Cl)c3)CC2)Oc2ccccc21	none
COCCn1c(C)cnc1CC1CCCN(C(=O)C2(c3ccc(OC)cc3)CC2)C1 (configuration not stated)	none
O=C(NCc1ccccc1)c1cnc2n1CCN(Cc1cccs1)CC2	SNCA expr inh inconclusive, HEK293 tox inconclusive, NIH3T3 tox 32µM
CN(C)c1ccc(CN2CCC3(C2)C(=NC2CCCC2)NC(=O)N3c2cc(F)cc(F)c2)cc1 (configuration not stated)	SNCA expr inh inconclusive, HEK293 tox inconclusive, NIH3T3 tox inconclusive (no result: FLuc inh)
COC(=O)CNC(=O)c1cc(C(C)(C)C)c2cccn2n1	none (no result: FLuc inh)
O=C(c1cnc2n1CCN(CCc1ccccc1)CC2)N1CCC(c2ccccc2)CC1	SNCA expr inh inconclusive, HEK293 tox 79µM, NIH3T3 tox inconclusive
O=C(NC1CCCCC1)C1CN(S(=O)(=O)c2cc(F)cc(F)c2)CC12CCOCC2 (configuration not stated)	none
C=CCOc1c(OC)ccc2c1CN(Cc1ccco1)C(=O)CCN2CC(O)COC(C)(C)C (configuration not stated)	HEK293 tox inconclusive, NIH3T3 tox inconclusive (no result: SNCA expr inh, HEK293 viab, FLuc inh)
COc1ncccc1-c1n[nH]c2c1CC(=O)N(Cc1ccccc1)C2	NIH3T3 tox 25µM
Cc1ccc(C(=O)CCc2nc(C3CC(=O)N(C4CCCCC4)C3)no2)cc1 (configuration not stated)	HEK293 tox 40µM, NIH3T3 tox inconclusive
COc1ccccc1-c1nc(C(=O)NC2CC2)n2ccncc12	HEK293 tox inconclusive, NIH3T3 tox 56µM
COC[C@@H]1CN(S(=O)(=O)c2ccccc2C)C[C@H]1c1nc(C)no1	none
CCNC(=O)N[C@H]1CO[C@H]2[C@@H]1OC[C@H]2OC(=O)Nc1ccc(C(C)=O)cc1	NIH3T3 tox inconclusive
O=C(NC1CCN(c2cc(-c3ccccc3)[nH]n2)C1)c1cc(F)ccc1Cl (configuration not stated)	HEK293 tox inconclusive
COc1ccc(C(=O)N2CCC3(CC2)CC(=O)c2ccc(Cl)cc2O3)cc1	HEK293 tox 50µM, NIH3T3 tox inconclusive
CNC(=O)c1cc(C)nc2onc(C3CCCN([S+](=O)([O-])CCC(F)(F)F)C3)c12 (configuration not stated)	none (no result: SNCA expr inh, HEK293 viab, FLuc inh)
O=C(NC[C@H]1Cn2c(-c3ccc(Cl)cc3)cnc2CO1)Nc1ccccc1	HEK293 tox 63µM, NIH3T3 tox inconclusive
CC(C)NC(=O)c1nc2cccnc2n(Cc2ccccc2)c1=O	HEK293 tox inconclusive (no result: FLuc inh)
NCCCCC(=O)N1CCOc2c(O)cc(-c3csc4ccccc34)cc2C1	HEK293 tox 32µM, NIH3T3 tox 40µM
O=C(NCC1Cn2cccc2CN1Cc1ccccc1)c1ccccn1 (configuration not stated)	none (no result: FLuc inh)
CCOc1ccc(CC(=O)NC2CCCN(c3cc(-c4ccc(F)cc4)[nH]n3)C2)cc1OCC (configuration not stated)	HEK293 tox inconclusive, NIH3T3 tox inconclusive
COc1ccc(CNC(=O)C2CCCN(c3nccc(Nc4ccccc4F)n3)C2)cc1 (configuration not stated)	HEK293 tox 28.2µM, NIH3T3 tox 10µM (no result: FLuc inh)
